This is a sample that favours compounds with a hit; in the whole collection about 5.8% have one here.
MCF10A rereplic = inducers of DNA re-replication in MCF 10A breast cells; MCF 10A DNA re-replication, Hoechst nuclear intensity, 48 h; Potency, µM (doses to about 46.1 µM), usual class: activators; 350,000 tested, 2.9% active; note: nearly all actives have a fitted effect of over 50% in size
SW480 rerep = DNA re-replication induction in SW480 cells. SW480 DNA re-replication, Hoechst DNA content imaging, 48 h. Potency, µM (top dose mostly 46.1 µM), most hits filed as activators. 340,000 tested, 1.8% active; note: nearly all actives have a fitted effect of over 55% in size
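First, 250 cells per well were seeded. Next, compound or vehicle (23 nL) was pinned in, plates sat 48 hr at 37 C. Finally Hoechst was added for 40 min before fluorescence scanning.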
KB-V1 cytotox = kills drug-selected multidrug resistant KB-V1 cells. KB-V1 MDR cells viability, CellTiter-Glo, 72 h. Potency, µM (highest dose often 46.1 µM), hits mostly cytotoxic. 400,000 tested, 3.4% active. AID 1347076; note: nearly all actives have a fitted effect of over 60% in size
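Readout: CellTiter-Glo luminescence, 10 min after addition. Cells: KB-V1 MDR subline, 72 h at 37 degrees C with compound. Analysis: corrected, normalized data fitted to concentration-effect curves.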
12-LOX inh = ALOX12 (human) lipoxygenase inhibition | purified 12hLO, xylenol orange hydroperoxide absorbance | Potency, µM (titrated, usually from 108 µM), most hits filed as inhibitors | 580,000 tested, 1.1% active
Target sequence (P18054 whole entry, looked up): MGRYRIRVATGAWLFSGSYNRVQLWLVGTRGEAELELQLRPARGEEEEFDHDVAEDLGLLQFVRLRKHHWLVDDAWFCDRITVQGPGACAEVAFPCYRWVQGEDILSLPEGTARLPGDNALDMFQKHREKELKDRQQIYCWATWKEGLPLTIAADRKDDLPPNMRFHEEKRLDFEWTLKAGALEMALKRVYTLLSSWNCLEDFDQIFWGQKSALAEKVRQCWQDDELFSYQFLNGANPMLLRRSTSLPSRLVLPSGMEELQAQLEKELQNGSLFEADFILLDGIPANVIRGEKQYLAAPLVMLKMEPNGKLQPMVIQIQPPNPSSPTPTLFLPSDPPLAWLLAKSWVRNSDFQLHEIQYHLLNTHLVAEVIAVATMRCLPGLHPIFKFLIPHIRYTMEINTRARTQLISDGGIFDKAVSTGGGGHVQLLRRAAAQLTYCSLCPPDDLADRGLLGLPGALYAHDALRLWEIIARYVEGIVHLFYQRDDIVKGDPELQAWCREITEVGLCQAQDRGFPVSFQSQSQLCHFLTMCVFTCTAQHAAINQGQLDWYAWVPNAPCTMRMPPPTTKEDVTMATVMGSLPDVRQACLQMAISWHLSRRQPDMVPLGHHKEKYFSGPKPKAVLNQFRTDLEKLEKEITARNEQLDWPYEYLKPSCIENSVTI
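Hydroperoxide product was detected by ferrous iron/xylenol orange as the 573 to 405 nm absorbance ratio. Arachidonic acid at 40 uM (final) was turned over for 30 min at room temperature by 150 nM human 12hLO, pH 7.0 Hepes buffer, after 15 min compound preincubation.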
PINK1 expr mod = modulators of PINK1 expression | PINK1 immunofluorescence, high-content cytometry, 24 h | Potency, µM (highest dose often 76.6 µM), most hits filed as activators | 410,000 tested, 0.2% active; active = well fitted activation curve with a large enough effect; inconclusive = small, poorly fitted or top-dose-only effect; cell line not stated here; note: nearly all actives have a fitted effect of over 65% in size
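Fluorescence from anti-PINK1 antibody, together with nuclear and cell stains, was scanned on a laser-scanning cytometer. Before staining, stable-line cells were incubated 24 hours with compounds at 5 concentrations; primary antibody 12 h at 10 degrees C.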
KB-3-1 tox = KB-3-1 parental cell cytotoxicity | Potency, µM (titrated, usually from 46.1 µM), most hits filed as cytotoxic | KB-3-1 viability, CellTiter-Glo ATP luminescence, 72 h | 400,000 tested, 1.4% active; note: nearly all actives have a fitted effect of over 60% in size
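Cytotoxicity in the drug-sensitive parental line KB-3-1 was scored as loss of CellTiter-Glo luminescence following 72 h incubation with compound. Values come from curve fitting of normalized concentration-response data.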
Numbers stand for hits; i = inactive; ? = inconclusive; nt = no result given; [ ] = another dose, or the depositor's remark. Unless noted, calls come from the whole dose curve; as a rule, active = well fitted curve in the direction sought with a large enough effect; inconclusive = small, poorly fitted or top-dose-only effect, or another doubt; inactive = no such curve, though single readings can be large; an effect the other way counts as inactive or inconclusive.

SMILES	MCF10A rereplic	SW480 rerep	KB-V1 cytotox	12-LOX inh	PINK1 expr mod	KB-3-1 tox
CCOC(=O)C1=C(CNc2ccc(C)cc2)NC(=O)NC1c1ccccc1 (configuration not stated)	nt	nt	nt	i	nt	nt
Cc1ccccc1N/N=C/c1sc(=O)n(Cc2cccc(C(=O)O)c2)c1Cl	?	i	i	?	i	i
C=CC(C)(CCC=C(C)C)OC=O (configuration not stated)	nt	nt	nt	i	nt	nt
CCCOc1c(Cl)cc(/C=C(/C#N)C(=O)OC)cc1OCC	nt	nt	nt	i	nt	nt
O=C(Nc1ccc(SC(F)F)cc1)c1ccc(F)cc1	0.82µM	?	i	i	i	i
CCOC(=O)N1CCN(S(=O)(=O)Cc2ccccc2)CC1	i	i	i	i	i	i
Cc1ccc(Cl)cc1N1CCN(C(=O)c2ccc(NS(=O)(=O)c3c(C)noc3C)cc2)CC1	15µM	?	i	i	i	i
Cc1cccc(N2C(=O)CSC23C(=O)N(Cc2cccc(F)c2)c2ccccc23)c1 (configuration not stated)	nt	nt	14.6µM	?	i	?
Cc1cc(C)cc(NS(=O)(=O)c2ccc3c(c2)c(=O)n(C)c(=O)n3C)c1	i	i	?	i	i	8.2µM
Cn1nc(-c2ccc(OCC(=O)N3CCCCC3)cc2)c2ccccc2c1=O	nt	nt	nt	i	nt	nt
CCCC(=O)Nc1nn2c(CC(C)C)nnc2s1	nt	nt	nt	25µM	nt	nt
COc1ccc2c(CN3CCN(C(=O)C4COc5ccccc5O4)CC3)cc(=O)oc2c1 (configuration not stated)	nt	nt	nt	i	nt	nt
COc1ccc(Cc2nnc(SCC(=O)NC(C)c3ccccc3)o2)cc1 (configuration not stated)	i	i	21µM	i	i	i
N#Cc1cccc(NC(=O)CNc2cccc(S(=O)(=O)N3CCCCC3)c2)c1	i	i	?	i	i	i
CC1CCC(NC(=O)C23CC4CC(CC(C4)C2)C3)CC1 (configuration not stated)	nt	nt	nt	i	nt	nt
c1ccc(CCNc2nc3ccccc3s2)cc1	?	i	18µM	i	i	i
CC(C)=N/N=c1\scc(C)n1Cc1ccco1	i	i	i	i	i	i
CC(C)(C)C(=O)Nc1cc(C(F)(F)F)ccc1N1CCOCC1	i	i	i	i	i	i
O=C(CCn1cnc2ccccc21)N/N=C/c1ccccc1O	?	8.2µM	i	i	i	?
CCO[C@H]1OC(C(=O)NC2CC2)=C[C@@H](c2ccccc2)[C@@H]1CCCO	23.1µM	?	i	i	i	i
CC(=O)C1=C(O)C(=O)N(c2ccccn2)C1c1ccc(C)cc1 (configuration not stated)	i	i	i	i	i	i
NS(=O)(=O)c1ccc(N/N=C/c2cccs2)c([N+](=O)[O-])c1	nt	nt	nt	i	nt	nt
COC(=O)c1nc2ccc(N3CCOCC3)cc2c(C)c1C(=O)OC	i	i	i	i	i	i
CNC(=O)c1sc(N2N=C3/C(=C/c4ccccc4)CCCC3C2c2ccccc2)nc1C (configuration not stated)	?	7.08µM	i	i	i	?
COc1cccc(CCC2CCCNC2)c1 (configuration not stated)	nt	nt	nt	i	nt	nt
SMILES	MCF10A rereplic	SW480 rerep	KB-V1 cytotox	12-LOX inh	PINK1 expr mod	KB-3-1 tox
O=C(Nc1nc2ccc(SC(F)F)cc2s1)c1ccc(NS(=O)(=O)c2ccc(F)c(F)c2)cc1	18.4µM	i	?	?	i	i
O=C(Nc1cccc2cccnc12)c1cccc(S(=O)(=O)N2CCN(c3ccc(F)cc3)CC2)c1	nt	nt	nt	i	nt	nt
CC(C)CCNC(=O)c1c(-n2cnnn2)sc2c1CCCC2	nt	nt	nt	i	nt	nt
Nc1ncnc2c1ncn2[C@@H]1O[C@H](COP(=O)(O)OP(=O)(O)O)[C@@H](O)[C@H]1O	nt	nt	nt	i	nt	nt
COc1cc(-c2cnc3c(NC=O)cc(-c4ccccc4Cl)cn23)cc(OC)c1OC	nt	nt	3.3µM	?	i	1µM
CC(C)(C)C(=O)N1CCN(c2ncnc3scc(-c4ccccc4)c23)CC1	i	i	15µM	i	i	?
CC(C)c1ccccc1NC(=O)/C=C/c1cccs1	nt	nt	nt	i	nt	nt
O=C(c1ccccc1F)N1CCC2(C1)C(=O)Nc1ccccc12 (configuration not stated)	nt	nt	nt	i[6.33 µM]	nt	nt
CCCNC(=O)C(C)NC(=O)Cc1ccc(S(=O)(=O)N2CCCCC2)cc1 (configuration not stated)	nt	nt	nt	20µM	nt	nt
CCCSc1oc(-c2ccco2)nc1S(=O)(=O)c1ccc(Cl)cc1	nt	nt	i	39.8µM	i	i
CCOc1ccc(S(=O)(=O)Nc2cc3c(C(=O)OC)c(COC)oc3c3ccccc23)cc1	nt	nt	15µM	i	i	3.7µM
CC1(C)NC(=O)N(Cc2coc(-c3ccc(Cl)cc3)n2)C1=O	nt	nt	nt	i	nt	nt
O=C1CC(c2cccs2)Cc2nc(NCC3CCCO3)ncc21 (configuration not stated)	i	i	16µM	i	i	i
COc1ccccc1CCc1nnc(CCC(=O)N(C)Cc2cccc3ncccc23)o1	?	i	8.2µM	i	i	i
Cc1cc(C)cc(N2C(=O)CC(N3CCOCC3)C2=O)c1 (configuration not stated)	18µM	i	i	i	i	i
CC(=NNc1nc2ccccc2s1)c1ccncn1	7.3µM	?	?	i	i	7.3µM
CCOC(=O)c1ccccc1NC(=O)C1CCN(c2ncnc3sc(C)c(C)c23)CC1	?	i	23µM	nt	i	?
CS(=O)(=O)c1ccccc1-c1nnc(NC(=O)c2ccc(S(=O)(=O)N3CCCC3)cc2)o1	i	i	i	i	i	i
COc1ccc2c(c1)c1nc3ccccc3nc1n2Cc1ccc(OC)c(OC)c1	8.2µM	i	i	i	i	i
COc1cc(-c2ccc(NC(=O)CN3CCC(C)CC3)c(OC)c2)ccc1NC(=O)CN1CCC(C)CC1	?	i	16µM	i	i	?
COc1cccc(CNC(=O)COc2ccc(C(=O)c3ccccc3)cc2)c1	?	?	20.6µM	i	i	?
O=C1NC2(CCN(CC3CCCCC3)CC2)COc2ccccc21	nt	nt	nt	63µM	nt	nt
Cc1oc(C)c2c(=O)ccc3c(c12)OC(N)=C(C#N)C3c1ccc(F)cc1 (configuration not stated)	i	i	i	?	i	i
O=C(NC1CCCCCCC1)C1CCCN(C2CCN(Cc3ccncc3)CC2)C1 (configuration not stated)	nt	nt	nt	i	nt	nt

Assay outcomes (PubChem)
